{
  "source": "PubChem BioAssay AID1910",
  "about": "(Broad Institute, 2009)",
  "note": "About 950 (0.32%) of roughly 300,000 compounds were called active. This is one part of a sample in which actives are shown more often than they occur.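 The calls were made as follows: active = mean activation of at least 10% of the iron chelator positive control signal, with at least half of replicates also reaching 10%; inconclusive = mean and replicate majority disagree about reaching 10%; inactive = mean and most replicates under 10%.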",
  "data": [
    {"test": "hypoxia response element reporter activation – cell-based, U2OS HRE-luciferase, luminescence, primary screen (AID 1910)", "conditions": "hits give high values, screened at 7.5 µM (by protocol), normalized: DMSO 0%, desferrioxamine 100%", "values": [
      {"smiles": "Oc1ccc(N=Nc2nccs2)c(O)c1", "activation": "-0.857% (inactive)"},
      {"smiles": "COc1ccccc1CCNC(=O)C(=O)NCCC1CCCCN1S(=O)(=O)c1cccs1", "note": "(stereo not drawn)", "activation": "0.0341% (inactive)"},
      {"smiles": "Cc1nc2ccccc2nc1N/N=C/c1ccc(O)cc1O", "activation": "15.9% (active)"},
      {"smiles": "Cc1c(Cl)c([N+](=O)[O-])nn1CCCC(=O)Nc1cc(Cl)ccc1Cl", "activation": "-0.466% (inactive)"},
      {"smiles": "CC(=O)Nc1ccccc1NC(=O)c1cc(C)cc(C)c1", "activation": "-0.124% (inactive)"},
      {"smiles": "Cc1cccc(CCNC(=O)Cn2ncc3c([nH]c4ccc(C)cc43)c2=O)c1", "activation": "67.3% (active)"},
      {"smiles": "C=CCOc1ccc(/C=C/C(=O)OCC(=O)NC(C)c2ccc(F)cc2)cc1", "note": "(stereo not drawn)", "activation": "-1.98% (inactive)"},
      {"smiles": "CC(C)(C)c1ccc(C(=O)N2CCC(C(=O)N3CCCCC3)CC2)cc1", "activation": "-0.293% (inactive)"},
      {"smiles": "COc1ccc(NC(=O)c2cccc(NC(=O)c3ccco3)c2)c(OC)c1", "activation": "10.1% (active)"},
      {"smiles": "COc1cc(OC)cc(C(=O)NNC(=O)CNC(=O)c2ccc(Br)o2)c1", "activation": "0.191% (inactive)"},
      {"smiles": "O=C(Nc1ncccc1O)c1ccc(S(=O)(=O)N2CCCC2)cc1", "activation": "4.15% (inactive)"},
      {"smiles": "O=C(Nc1ccc(N2CCCC2=O)cc1)c1cncc(Br)c1", "activation": "1.53% (inactive)"},
      {"smiles": "COc1ccc(CCNC(=O)CSc2nnc3ccc(-c4ccncc4)nn23)cc1", "activation": "-0.329% (inactive)"},
      {"smiles": "COc1ccc(N2CC(C(=O)NCCN3C(=O)S/C(=C\\c4cccnc4)C3=O)CC2=O)c(OC)c1", "note": "(stereo not drawn)", "activation": "0.0693% (inactive)"},
      {"smiles": "COc1ccc(C(=O)N2CCC(C(=O)Nc3ccc(C)cc3)CC2)cc1", "activation": "0.165% (inactive)"},
      {"smiles": "Cc1onc(-c2ccccc2Cl)c1C(=O)OCc1nnc(-c2ccccc2)o1", "activation": "0.814% (inactive)"},
      {"smiles": "COc1ccc(CCNC(=O)CSc2nc(-c3ccc(OC)c(OC)c3)ccc2C#N)cc1", "activation": "225% (active)"},
      {"smiles": "C1CC1Cc1noc(CN2CCN(CC3CC3)CC2)n1", "activation": "75.3% (active)"},
      {"smiles": "COc1cccc(N2CC(C(=O)NCc3n[nH]c(=O)c4ccccc34)CC2=O)c1", "note": "(stereo not drawn)", "activation": "3.45% (inactive)"},
      {"smiles": "N#CCC(=O)N/N=C/c1ccc(SCC(=O)Nc2ccccc2)o1", "activation": "105% (active)"},
      {"smiles": "Cc1ccc2[nH]c3c(=O)n(CC(=O)NCCc4ccc(Cl)cc4)ncc3c2c1", "activation": "0.0828% (inactive)"},
      {"smiles": "COc1ccc(-c2cc(C(=O)NCCCn3ccnc3)no2)cc1", "activation": "1.05% (inactive)"},
      {"smiles": "O=C(NCCCN1CCOCC1)c1cc(-c2ccc(Cl)cc2)on1", "activation": "-0.141% (inactive)"},
      {"smiles": "CNC(=O)C(=O)N/N=C/c1ccccn1", "activation": "-0.138% (inactive)"},
      {"smiles": "Cc1nnc(N/N=C/c2ccccn2)[nH]c1=O", "activation": "117% (active)"},
      {"smiles": "COc1ccc(/C=C(\\C#N)C(=O)OCC(=O)N(C)C2CCS(=O)(=O)C2)cc1", "note": "(stereo not drawn)", "activation": "-41.3% (inactive)"},
      {"smiles": "COc1ccc(N2C(=O)CNC2=S)cc1", "activation": "-0.317% (inactive)"},
      {"smiles": "Cc1ccc(SCc2c(C(=O)N/N=C/C3CC=CCC3)nnn2-c2nonc2N)cc1", "note": "(stereo not drawn)", "activation": "0.655% (inactive)"},
      {"smiles": "O=C(COc1coc(CN2CCN(c3ccccc3)CC2)cc1=O)Nc1ccccc1F", "activation": "0.427% (inactive)"},
      {"smiles": "N[C@@H](Cc1ccccc1)C(=O)N1CCOCC1", "activation": "1.05% (inactive)"},
      {"smiles": "O=C(N/N=C/c1ccccc1O)C1CCCC1", "activation": "0.236% (inactive)"},
      {"smiles": "O=C(NC1CCCCC1)c1cc(C2CC2)on1", "activation": "1.35% (inactive)"},
      {"smiles": "CC(=O)c1ccc(NC(=O)C2CCCN2S(=O)(=O)c2cccs2)cc1", "note": "(stereo not drawn)", "activation": "-0.0783% (inactive)"},
      {"smiles": "O=C(Cc1ccc(Br)cc1)NCCc1ccccc1", "activation": "0.0277% (inactive)"},
      {"smiles": "CCN(CC(=O)Nc1cc(Cl)ccc1C)C(=O)Cn1c(=O)cnc2ccccc21", "activation": "-0.594% (inactive)"},
      {"smiles": "Nc1nonc1-n1nnc(C(=O)N/N=C/c2ccccc2O)c1CN1CCCC1", "activation": "-0.146% (inactive)"},
      {"smiles": "Cc1cc(NC(=O)CSC2=NS(=O)(=O)c3cc(Cl)ccc3N2)no1", "activation": "1.88% (inactive)"},
      {"smiles": "COc1ccc(NC(=O)CN(C)C(=O)c2n[nH]c3ccccc23)cc1", "activation": "2.08% (inactive)"},
      {"smiles": "COc1cc2c(cc1OC)/C(=C/C(=O)c1ccc(NC(C)=O)cc1)NCC2", "activation": "-0.377% (inactive)"},
      {"smiles": "Oc1ccc(/C=N/NC2=NCCCCC2)c(O)c1", "activation": "1.31% (inactive)"},
      {"smiles": "CC(OC(=O)CCCc1c[nH]c2ccccc12)C(=O)Nc1ccc(S(N)(=O)=O)cc1", "note": "(stereo not drawn)", "activation": "0.134% (inactive)"},
      {"smiles": "Cc1cc(Nc2ccc(Cl)cc2)nc(N2CCOCC2)n1", "activation": "0.664% (inactive)"},
      {"smiles": "CCOC(=O)c1ccc(NC(=O)c2c(NCc3ccccc3)[nH]c(=O)[nH]c2=O)cc1", "activation": "0.835% (inactive)"},
      {"smiles": "CN1CCN(c2ccc(S(=O)(=O)N3CCOCC3)cc2NC(=O)CCc2ccccc2)CC1", "activation": "0.124% (inactive)"},
      {"smiles": "CN(Cc1cnccn1)C(=O)c1cc(COc2cccc(C(F)(F)F)c2)on1", "activation": "-2.19% (inactive)"},
      {"smiles": "Cc1c(Cl)c([N+](=O)[O-])nn1Cc1ccc(C(=O)N/N=C\\c2cc(Cl)ccc2O)o1", "activation": "49.6% (active)"},
      {"smiles": "COc1cccc(-c2ccc(C#N)c(SCC(=O)NCCc3ccc(Cl)cc3)n2)c1", "activation": "-0.149% (inactive)"},
      {"smiles": "CCCCCN(C(=O)CCC(=O)OCC(=O)NC1CCC(C)CC1)c1c(N)n(CCCC)c(=O)[nH]c1=O", "note": "(stereo not drawn)", "activation": "0.288% (inactive)"},
      {"smiles": "O=C(Cc1ccccc1)n1nc(-c2ccccc2)nc1NCc1ccco1", "activation": "1.38% (inactive)"},
      {"smiles": "COc1ccc(C(C#N)(CC(=O)O)c2cnccn2)cc1OC", "note": "(stereo not drawn)", "activation": "-0.732% (inactive)"},
      {"smiles": "Cc1nc(-c2ccccc2)sc1C1(C)CC(c2cccnc2)=NO1", "note": "(stereo not drawn)", "activation": "5.85% (inactive)"},
      {"smiles": "CCN1CCN(C(c2cccnc2)c2cc(Cl)c3cccnc3c2O)CC1", "note": "(stereo not drawn)", "activation": "1.75% (inactive)"},
      {"smiles": "Cc1cc(Oc2ccccc2)nc(N2CCOCC2)n1", "activation": "686% (active)"},
      {"smiles": "O=S(=O)(NCCCc1ccccc1)c1ccc(Br)cc1", "activation": "-0.382% (inactive)"},
      {"smiles": "Fc1ccc(-c2ccc(NCCN3CCOCC3)nn2)cc1", "activation": "3.51% (inactive)"},
      {"smiles": "Cc1nc2nc3c(cn2n1)C(=O)CC(c1ccccc1)C3", "note": "(stereo not drawn)", "activation": "842% (active)"},
      {"smiles": "C/C(=N\\NC(=O)Cc1ccc(Br)cc1)c1cccnc1", "activation": "24.8% (active)"},
      {"smiles": "COc1ccc(NC(=O)CCC(=O)Nc2cc(OC)c(NC(=O)c3ccco3)cc2OC)c(OC)c1", "activation": "-0.226% (inactive)"}
    ]}
  ]
}
